Compound activity from PubChem BioAssay.
CHX counter – affects cycloheximide protein synthesis inhibition readout, counter-screen; cell reporter, cycloheximide protein synthesis inhibition counterscreen; max response, %; 12% of 300,000 active; AID 2314; in the data active = max response mostly above about 13%, no sharp cut-off; inactive = mostly below about 14%; also: read at 38.3 µM for the half of the compounds with a filed dose
Pf growth 96h – P. falciparum growth inhibition at 96 hours | P. falciparum luciferase reporter growth, 96 h | 6.9% of 320,000 active | AID 504834 | Potency, µM (series often up to 28.7 µM), hits mostly inhibitors
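Readout is luminescence from an integrated firefly luciferase in P. falciparum. Red cells, 2% hematocrit and 0.05% parasitemia final, were cultured with compound through two parasite generations (96 hours) at 37 C, 5% CO2.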
MARV entry inh – Marburg virus entry inhibition; Potency, µM (highest dose often 37.8 µM), actives largely listed as inhibitors; Marburg virus pseudotyped entry inhibition, cell reporter; 1.8% of 300,000 active; calls by dose curve; tested in HEK293 cells
Shiga toxin inh – blocks Shiga toxin action in Vero cells. Vero cells, Shiga toxin protein synthesis inhibition reporter. 9.2% of 290,000 active. inhibition, % at 38.7 µM; in the data active = inhibition mostly above about 28%, no sharp cut-off; inactive = mostly below about 43%
Pf growth 48h – inhibits P. falciparum growth in the first generation, 48 h; P. falciparum luciferase growth in erythrocytes, 48 h; Potency, µM (highest dose often 28.7 µM), most hits filed as inhibitors; 5.9% of 310,000 active
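A one-generation exposure of luciferase-tagged malaria parasites in RPMI 1640/Albumax erythrocyte culture, 37 C and 5% CO2. Inhibition is inferred from decreased luminescence after adding detection reagent.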
LASV entry inh – blocks Lassa virus binding to or entry into cells; Lassa virus pseudotype entry inhibition, cell reporter; Potency, µM (highest dose often 37.9 µM), most hits filed as inhibitors; 1.2% of 300,000 active; AID 540256; calls by dose curve; tested in HEK293 cells; also: nearly all actives have a fitted effect of over 50% in size
Each line names hits and unclear results; the compound was inactive in the other large screens. A selection: hits, their analogues and other compounds. The true share with any hit is near 19%. Unless noted, calls follow the shape of the dose curve; as a rule, active = well fitted inhibition curve with a large enough effect; inconclusive = small, poorly fitted or top-dose-only effect, or another doubt; inactive = no such curve, though single readings can be large or run the other way.

CCCCC(=O)Nc1cccc(-c2nnc(-c3ccccc3)o2)c1	CHX counter 35.4, Shiga toxin inh 42.8, Pf growth 48h inconclusive
CC(C)n1cc(/C=C2/SC(=O)N(CC(=O)N3CCCC3)C2=O)c2ccccc21	Pf growth 96h inconclusive
CC(C)CCN1CCN(CC(c2ccccc2)c2ccccc2)CC1CCO (stereo not drawn)	Pf growth 96h inconclusive, MARV entry inh inconclusive, Pf growth 48h 3.7µM, LASV entry inh inconclusive
CCc1ccc(/C=C/c2c[nH]c3ccccc23)[n+](CC)c1	Pf growth 96h 0.074µM, MARV entry inh inconclusive, Pf growth 48h 0.21µM, LASV entry inh 13µM
CC(Sc1nnnn1C)C(=O)Nc1ccccc1-c1ccccc1 (stereo not drawn)	none
CC(=O)c1c(C)[nH]c(C(=O)OCc2ccccc2F)c1C	CHX counter 46, MARV entry inh inconclusive, Shiga toxin inh 95, LASV entry inh inconclusive
O=C(c1ccc2c(=O)n(C3CCCC3)c(=S)[nH]c2c1)N1CCc2ccccc21	none (no result: Pf growth 96h)
O=C(/C=C/Nc1cccc(C(F)(F)F)c1)c1ccc(Oc2ncccn2)cc1	CHX counter 47, Shiga toxin inh 87
COc1ccc(/C=N/Nc2ncnc3c2[nH]c2ccccc23)c(OC)c1OC	MARV entry inh inconclusive
CCN(CC)CCNc1nc2cc(OC)c(OC)cc2c2nc(-c3ccccc3)nn12	Pf growth 96h inconclusive, MARV entry inh inconclusive, Pf growth 48h 1.04µM, LASV entry inh inconclusive
Cc1ccc(OC(=O)COc2ccccc2)c(-n2nc3ccccc3n2)c1	CHX counter 41, MARV entry inh inconclusive, Shiga toxin inh 94 (no result: Pf growth 48h)
N/C(Cc1ccc(Cl)cc1)=N\OC(=O)c1cccc2ccccc12	CHX counter 23, Pf growth 96h inconclusive, MARV entry inh inconclusive, Pf growth 48h inconclusive, LASV entry inh 12µM
CSc1cccc(NC(=O)CN2C(=O)COc3ccc(S(=O)(=O)N4CCC(C)CC4)cc32)c1	none (no result: CHX counter, Pf growth 96h, MARV entry inh, Shiga toxin inh, Pf growth 48h)
Cc1cc(C)c2nc(SC(C)C(=O)NCC(=O)Nc3ccc(F)c(F)c3F)cc(C)c2c1 (stereo not drawn)	MARV entry inh inconclusive
CCN(C1CCCCC1)S(=O)(=O)c1ccc(S(=O)(=O)N2CCN(CCC#N)CC2)cc1	Pf growth 96h 6.6µM, Pf growth 48h inconclusive (no result: LASV entry inh)
O=C(O)[C@H]1CC(=O)N(Cc2cccs2)C1	none (no result: CHX counter, Pf growth 96h, Shiga toxin inh, Pf growth 48h, LASV entry inh)
O=C(c1ccc(N2CCN(C(=O)c3ccccc3Br)CC2)cc1)c1cccc(F)c1	Pf growth 96h 9.3µM, MARV entry inh inconclusive, Pf growth 48h inconclusive, LASV entry inh inconclusive
O=C(COC(=O)c1ccc(F)cc1)NCc1ccc(F)cc1	none (no result: CHX counter, MARV entry inh, Shiga toxin inh, LASV entry inh)
C#CCN(Cc1ccco1)C(=O)c1cc(COc2ccc(F)cc2Cl)on1	Shiga toxin inh 47, Pf growth 48h inconclusive
Cc1ccc(-c2nc(-c3nccc4ccccc34)oc2-c2ccccc2)cc1	CHX counter 22, Pf growth 96h inconclusive, Shiga toxin inh 98 (no result: MARV entry inh, LASV entry inh)
CCOC(=O)C(O)(c1ccc(N(CC)C(=O)COc2ccccc2)cc1)C(F)(F)F (stereo not drawn)	MARV entry inh inconclusive, LASV entry inh inconclusive
CCCCCC(=O)Nc1cccc(C2=NOC3(C2)C[C@H](C(N)=O)N(C(=O)CC)C3)c1 (stereo partly drawn)	none (no result: MARV entry inh, LASV entry inh)
O=C(N/N=C/c1ccco1)c1cccc(NC(=O)c2cccc(Cl)c2)c1	CHX counter 41.2, Shiga toxin inh 80.9, LASV entry inh inconclusive
c1ccc(Nc2nc3ccccc3n3nnnc23)cc1	CHX counter 45.3, Shiga toxin inh 55.5, Pf growth 48h inconclusive (no result: MARV entry inh, LASV entry inh)
O=C(O)C1CC(=O)N(CCOc2ccccc2)C1 (stereo not drawn)	Pf growth 96h inconclusive
O=C(NCCOCCOCCNC(=O)c1ccccc1)c1ccccc1	Pf growth 96h inconclusive
Cc1ccc(OC(=O)COc2ccccc2C)c(-n2nc3ccccc3n2)c1	CHX counter 43, MARV entry inh inconclusive, Shiga toxin inh 69, LASV entry inh inconclusive
COc1ccc(S(=O)(=O)N2CCOCC2)cc1C(=O)NCc1c(C)nn(Cc2ccccc2)c1C	none (no result: CHX counter, Pf growth 96h, Shiga toxin inh, Pf growth 48h)
Cc1c(O)cccc1C(=O)N[C@@H](CSc1ccccc1)[C@H](O)CN1C[C@H]2CCCC[C@H]2C[C@H]1C(=O)NC(C)(C)C	Pf growth 96h inconclusive, Pf growth 48h 6.6µM (no result: MARV entry inh, LASV entry inh)
O=C(CSc1ccccc1C(=O)N1CCN(c2ccc([N+](=O)[O-])cc2)CC1)N1CCCC1	MARV entry inh inconclusive (no result: CHX counter, Pf growth 96h, Shiga toxin inh, Pf growth 48h)
CCCCOC(=O)C1[C@H]2C(=O)N(Cc3cccs3)C[C@]23C=C[C@H]1O3 (stereo partly drawn)	Pf growth 96h 5.2µM (no result: Pf growth 48h)
CN1CCN(C(=O)/C=C/c2c(F)cccc2Cl)CC1	CHX counter 19 (no result: MARV entry inh, LASV entry inh)
CC(C)c1ccc(NC(=O)CN2C(=O)NC(Cc3c[nH]c4ccccc34)C2=O)cc1 (stereo not drawn)	Pf growth 48h inconclusive (no result: CHX counter, MARV entry inh, Shiga toxin inh, LASV entry inh)
Cc1ccc(OCC(O)CN2CCOCC2)c(C)c1 (stereo not drawn)	CHX counter 31, Pf growth 96h inconclusive (no result: MARV entry inh, Shiga toxin inh, LASV entry inh)
CCc1c(C)c(C#N)c2nc3ccccc3n2c1NCCOC	Pf growth 96h inconclusive, Pf growth 48h 1.7µM (no result: MARV entry inh, LASV entry inh)
CN(C)S(=O)(=O)n1cnc2ccccc21	none
